Assay outcomes deposited in PubChem by several laboratories.
Rtt109 Vps75: C. albicans Rtt109 histone acetyltransferase inhibition; inhibition, % at 34.9 µM; 0.16% of 330,000 active; Q5AAJ8; purified Rtt109/Vps75, ThioGlo CoA-SH fluorescence, 4 h; AID 540336;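 active = inhibition of at least 50% in every replicate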
SMARCA2 activ: SMARCA2 function activation, primary screen; activation, % at 9.1 µM; 1% of 370,000 active; MG213 cells, MMTV-luciferase reporter, dexamethasone, overnight; in the data active = activation above about 7.8%;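 also: 0% = vehicle wells and 100% = reference activator wells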
Dyrk1A ADPGlo: Dyrk1A (rat) kinase inhibition; 0.43% of 310,000 active; inhibition, % at 12.5 µM; ADP-Glo luminescence, NFATc1 peptide; Q63470; in the data active = inhibition above about 50%;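 also: plate controls were vehicle with enzyme for no effect and no enzyme for full effect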
CDK5 p35 inh: blocks human CDK5/p35 kinase activity. Q00535+Q15078. Recombinant CDK5/p35, ADP-Glo luminescence, 60 min. inhibition, % at 10 µM. 0.01% of 330,000 active. AID 488839;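 active = highest replicate inhibition of at least 50% and at least 75% of replicates reaching 50%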;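 also: plate controls were DMSO neutral control for no effect and GW8510 at 10 µM for full effect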
esBAF inh: inhibitors of esBAF chromatin remodeling in mouse ES cells; Bmi1-luciferase knock-in reporter, 24 h; 100% = twice the neutral-well signal; 2% of 350,000 active; reporter increase, % at 12.5 µM; in the data active = activation above about 40%;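 also: 0% = median of the plate's neutral control wells and 100% = double that signal; a rise in the Bmi1 reporter signal indicates esBAF inhibition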
dFosB activator: activators of mouse delta FosB homodimer; P13346; purified delta FosB, TAMRA-CDK5 oligo fluorescence polarization; percent of positive-control signal above neutral wells; activation, % at 25 µM; 0.99% of 340,000 active; AID 493131;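 active = mean activation above about 17%, with every replicate also reaching it, limit read from the data, passing the limit was not always enough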
Target sequence (P13346 whole entry, looked up): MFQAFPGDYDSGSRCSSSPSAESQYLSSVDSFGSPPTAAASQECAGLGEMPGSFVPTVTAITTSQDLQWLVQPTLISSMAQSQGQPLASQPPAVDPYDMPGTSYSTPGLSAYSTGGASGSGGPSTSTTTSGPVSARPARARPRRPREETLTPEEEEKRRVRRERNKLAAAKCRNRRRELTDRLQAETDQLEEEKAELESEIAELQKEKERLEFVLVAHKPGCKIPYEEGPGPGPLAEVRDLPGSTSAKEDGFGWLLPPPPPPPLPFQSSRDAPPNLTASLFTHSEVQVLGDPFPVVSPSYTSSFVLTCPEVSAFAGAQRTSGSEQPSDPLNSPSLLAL
ADP-Glo artifact: interferes with ADP-Glo luciferase readout without Dyrk1A. shares compounds with Dyrk1A ADPGlo. ADP-Glo luciferase artifact assay, no Dyrk1A, luminescence. AC50, µM (series often up to 12 µM), for inactives: top-dose activity change, negative = inhibition. 1,300 tested, under 10 active. AID 588348;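 active = fitted half-maximal dose AC50 no more than ten times the top valid tested dose, with luminescence dropping as dose rises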
Numbers without * were called inactive; / = not tested or not shown; ! = a repeat was not active. Sampled rows, rich in hits. Any-hit rate of the full collection: about 3.2%.

SMILES | Rtt109 Vps75 | SMARCA2 activ | Dyrk1A ADPGlo | CDK5 p35 inh | esBAF inh | dFosB activator | ADP-Glo artifact
C[C@H](CO)N1C[C@H](C)[C@@H](CN(C)Cc2cccnc2)Oc2cc(Br)ccc2S1(=O)=O | / | / | / | / | 1.5 | / | /
NC1=NC(=O)/C(=C\c2ccc(O)c([N+](=O)[O-])c2)S1 | 24.5 | 2.5 | 79.2* | -1.2 | / | 2.6 | 9.0%
CSc1cccc(NC(=O)c2c(Cl)cnn2C)c1 | -0.5 | 3.1 | 52.8* | -0.3 | 5.5 | -2.9 | 8.9%
O=C(Nc1ccc(Cl)c(Cl)c1)OCc1cnc(Cl)s1 | 18.2 | 0.5 | 58.9* | 0.5 | -4.4 | -0.3 | 7.4%
O=C(CN1CCOCC1)Nc1nc2ccc(F)cc2s1 | 5.3 | 1.9 | 50.7* | -0.6 | 20.4 | 1.0 | 10.6%
O=C(NC(=S)Nc1ccc(Br)cc1)C1CCCCC1 | -0.5 | 3.1 | -5.0 | 1.9 | 27.1 | -7.9 | /
Nc1ncnc(N)c1N=Nc1ccccc1 | -1.9 | 6.6 | 54.4* | 1.8 | -19.5 | -2.6 | 8.6%
COc1cc2c(C#N)c(N3CCCC3)nc(N)c2c(N)n1 | -3.7 | -0.1 | 52.7*! | 0.1 | 9.4 | -3.7 | 12.4%
Cc1ccc(-c2ccc3c(c2)O[C@@H](CN(C)C)[C@@H](C)CN([C@@H](C)CO)S3(=O)=O)cc1 | / | / | / | / | -7.4 | / | /
CN1CCN(CCNC(=O)c2cc3c(=O)n(C)c4ccccc4c3n2C)CC1 | 8.9 | -1.2 | 56.8* | -1.3 | 1.9 | -21.5 | 15.4%
CO[C@H]1CN(C)C(=O)c2cc(NC(=O)c3ccccc3F)ccc2OC[C@H](C)N(CC2CC2)C[C@@H]1C | / | / | / | / | 0.8 | / | /
Cc1ccc(CN2CCN(c3ncccn3)CC2)o1 | 7.1 | -1.5 | 56.4* | -0.3 | -2.5 | -6.8 | 6.9%
O=c1cc(-c2ccccc2Cl)oc2ccc([N+](=O)[O-])c(O)c12 | 8.1 | 0.0 | 22.1 | -1.6 | 5.5 | 2.1 | /
COc1ccc(-c2nnn(CC(=O)NCc3ccccc3)n2)cc1OC | -13.4 | -1.7 | -0.6 | -0.4 | 4.7 | 10.6 | /
CN(C)CCNC(=O)c1cc2c(=O)n(C)c3ccccc3c2n1C | -6.0 | 3.9 | 52.8* | 0.7 | 4.1 | -12.3 | 8.6%
CCCN=C(C)C1=C(O)c2ccccc2C1=O | / | 4.8 | -18.8 | -0.2 | / | -11.9 | /
Cc1ccc(S(=O)(=O)N[C@@H]2CC[C@@H](CC(=O)N3CCN(c4ccccc4)CC3)O[C@H]2CO)cc1 | / | / | / | / | 3.3 | / | /
N#Cc1c(C(F)(F)F)cc(-c2cccc(Cl)c2)[nH]c1=O | 5.6 | -2.2 | 54.2* | -0.3 | -3.7 | -8.4 | 8.0%
O=C(CN1CCOCC1)Nc1nc2ccc([N+](=O)[O-])cc2s1 | -1.2 | -0.5 | 81.2* | 1.6 | / | -2.3 | 9.1%
C[C@H]1CN([C@@H](C)CO)C(=O)c2cc(NC(=O)C3CCCCC3)ccc2O[C@@H]1CN(C)C(=O)Nc1ccc(C(F)(F)F)cc1 | / | / | / | / | 2.2 | / | /
C[C@@H]1CCCCO[C@@H](CN(C)C(=O)C2CCCCC2)[C@H](C)CN([C@@H](C)CO)C(=O)c2cc(NC(=O)Nc3ccccc3)ccc2O1 | / | / | / | / | 7.9 | / | /
O=C(CNC1CCCCC1)Nc1cccc([N+](=O)[O-])c1 | -13.1 | -3.0 | -0.9 | 3.9 | 6.2 | 3.7 | /
O=C(NCCc1ccc(Cl)cc1)c1nnc(Cc2ccc(Cl)cc2)o1 | -15.3 | 3.3 | -0.9 | -0.3 | 1.3 | 5.8 | /
COc1ccc2cc3cc(C(=O)NCC4CCCO4)oc3nc2c1 (configuration not stated) | -59.9 | -3.1 | 54.4* | 2.4 | 54.6* | -22.8 | 9.9%
O=C1SC(c2ccccc2)=C/C1=C\N1CCCCC1 | 15.9 | -2.0 | 68.2* | -0.6 | 13.6 | -7.8 | 7.9%
Oc1ccc(NC(=S)N=Nc2c(O)[nH]c3ccc(Br)cc23)cc1 | 18.8 | -0.3 | 51.0* | 0.4 | -6.3 | 0.1 | 9.7%
O=c1cc(-c2ccccc2Cl)oc2c([N+](=O)[O-])c(O)cc(O)c12 | 0.5 | 1.9 | 82.8* | 4.7 | -18.4 | -6.5 | 11.6%
COc1ccc(/C=C/C(=O)c2ccc(O)cc2)cc1 | 14.5 | 3.2 | 22.7 | 1.6 | 17.0 | -5.8 | /
